Drawing on PubChem BioAssay, this text covers inhibition for 17 molecules.

Values without a mark were called inactive. No rule for the calls is given here.

The target in the experiment is Pantothenate synthetase (Mycobacterium tuberculosis (strain ATCC 25618 / H37Rv)) (UniProt P9WIL5). Kind of experiment: Recombinant Mtb pantothenate synthetase (PanC) inhibitors, coupled enzyme, confirmatory (AID 375).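 Also: 0% = full reaction with vehicle and 100% = no enzyme background.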 The following applies: coupled enzyme assay; at 10 µM, hits give high values.
Pantothenate synthetase (Mycobacterium tuberculosis (strain ATCC 25618 / H37Rv)), sequence (P9WIL5 whole entry, looked up): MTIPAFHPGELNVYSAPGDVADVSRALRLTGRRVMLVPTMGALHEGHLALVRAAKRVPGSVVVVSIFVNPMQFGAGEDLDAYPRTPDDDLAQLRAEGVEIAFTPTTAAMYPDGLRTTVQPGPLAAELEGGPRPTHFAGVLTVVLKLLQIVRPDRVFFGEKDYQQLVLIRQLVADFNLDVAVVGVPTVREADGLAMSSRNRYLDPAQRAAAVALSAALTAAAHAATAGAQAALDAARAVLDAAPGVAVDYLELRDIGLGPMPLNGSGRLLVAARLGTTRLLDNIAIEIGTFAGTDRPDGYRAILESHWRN
`COc1ccc(OC)c(S(=O)(=O)NCCO)c1`: the inhibition is 1%.

`COc1ccccc1NC(=O)NCCCN1CCN(c2cccc(Cl)c2)CC1`: the inhibition was 2%.

`COc1ccc(Cn2nnnc2C(c2ccccc2OC)N2CCC(C(N)=O)CC2)cc1` (configuration not stated): the inhibition is 0%.

For `Cc1ccc(-n2nc(C(=O)N3CCN(C)CC3)c3c4ccccc4n(C)c3c2=O)cc1`, the inhibition is 0%.

For `O=C(C1CCN(c2nnc(-n3cccc3)s2)CC1)N1CCOCC1`, the inhibition was 0%.

`O=C(Nc1ccc(CN2CCOCC2)cc1)c1cc2ccccc2oc1=O`: the inhibition was 4%.

As to `Cc1cc2nc3c(nc2cc1C)C1(C(=O)O)CCC3(C)C1(C)C` (configuration not stated), the inhibition was 0%.

`O=C(Nc1ccccc1N1CCCCC1)c1ncoc1-c1ccc(F)cc1`: the inhibition was 1%.

As for `CCOC(=O)C1CCN(C(=O)CCCCn2c(=O)[nH]c3ccccc3c2=O)CC1`, the inhibition was 2%.

As to `CCOC(=O)C(C)On1c(SC(C)C(=O)OCC)nc2ccccc2c1=O` (configuration not stated), the inhibition was 0%.

Regarding `O=C(NCc1ccco1)c1noc2c1CCCCC2`, the inhibition was 12%.

Take `COCCNC(=O)CN(C)S(=O)(=O)c1ccc(Br)cc1`: the inhibition was 0%.

As for `COC(=O)c1cc(Br)c(=O)n(-c2ccc(OC)cc2)c1`, the inhibition is 0%.

As for `Cc1ccccc1C(=O)NC1CCN(CC(=O)Nc2nccs2)CC1`, the inhibition was 0%.

Turning to `O=C(Cn1ccc2ccccc2c1=O)Nc1ccc2c(c1)OCO2`, the inhibition was 6%.

Take `CCn1c(NCc2ccc(N(C)C)cc2)nc2ccccc21`: the inhibition is 0%.

Turning to `CCOc1ccccc1N(CC(=O)N1CCCCCC1)S(C)(=O)=O`, the inhibition was 0%.
